Bioassay records: PubChem, several laboratories
HDAC3 inhib – HDAC3 deacetylase inhibitors, primary screen, biochemical, fluorescence, cell-free homogeneous. Histone deacetylase 3 (Homo sapiens), O15379. recombinant HDAC3, fluorogenic peptide/trypsin coupled. inhibition, % at 8.3 µM. 320,000 tested, 0.15% active; in the data active = inhibition above about 26%, passing the limit was not always enough
Target sequence (O15379 whole entry, looked up): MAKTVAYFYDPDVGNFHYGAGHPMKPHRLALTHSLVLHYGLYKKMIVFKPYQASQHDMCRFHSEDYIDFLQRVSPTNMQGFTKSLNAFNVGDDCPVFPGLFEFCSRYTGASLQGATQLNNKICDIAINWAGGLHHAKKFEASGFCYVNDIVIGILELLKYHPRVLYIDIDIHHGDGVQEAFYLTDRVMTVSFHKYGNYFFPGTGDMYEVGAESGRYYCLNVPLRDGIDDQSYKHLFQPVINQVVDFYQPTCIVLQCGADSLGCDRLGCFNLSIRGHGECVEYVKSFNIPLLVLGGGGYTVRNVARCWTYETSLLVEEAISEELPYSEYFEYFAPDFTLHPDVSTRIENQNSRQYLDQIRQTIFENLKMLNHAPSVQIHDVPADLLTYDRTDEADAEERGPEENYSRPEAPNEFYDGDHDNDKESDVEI
H9c2 protect – cardioprotection against H2O2-induced cell death, primary screen, uHTS, H9c2 cells, ATPLite luminescence; H9c2 cardiomyocytes, H2O2 injury protection, 2 h; 360,000 tested, 0.63% active; protection from H2O2 cell death, % at 20 µM;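 active = compounds giving at least 50% protection of heart cells from peroxide-induced death in the single-dose screen, raw or plate-pattern-corrected value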
GRK2 inh – compounds blocking aptamer binding on GRK2 – biochemical, human GRK2, bead flow cytometry, HTS, primary screen | FAM-aptamer displacement from GRK2 | inhibition of aptamer binding, % at 10 µM | Beta-adrenergic receptor kinase 1 (Homo sapiens), P25098 | AID 488847, 2010 | 330,000 tested, 0.59% active;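 active = inhibition of aptamer binding above 40%, roughly 3 SD of noise, on plates passing a quality check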;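 note: median bead fluorescence of bound FAM aptamer so fluorescent compounds give negative values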
Neddyl block – inhibitors of cullin neddylation, primary screen, biochemical, TR-FRET, uHTS, NAE and Ubc12; NEDD8-conjugating enzyme Ubc12 (Homo sapiens) + NEDD8-activating enzyme E1 regulatory …; inhibition, % at 25 µM; 360,000 tested, 0.58% active; AID 651699, 2012; in the data active = inhibition above about 36%
GRK2 CP1 – GRK2 aptamer-displacing inhibitors, retest, confirmation, biochemical, cherry pick 1, bead flow cytometry. aptamer displacement, % at 10 µM. bead-bound GRK2, FAM-aptamer displacement. shares compounds with GRK2 inh. 2,000 tested, 4% active;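 active = aptamer displacement above 40%, near three times the noise of non-fluorescent compounds, on plates passing quality checks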;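 note: negative values mostly reflect intrinsic compound fluorescence rather than true enhancement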
Aptamer quench SP – counter-screen for GRK2 aptamer inhibitors: fluorescent aptamer quenchers; shares compounds with GRK2 inh; AID 504580; Carboxyfluorescein RNA aptamer on beads, flow cytometry quenching; hits give low values; 2,000 tested, under 10 active; fluorescence response (% of DMSO), % at 10 µM;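 active = compounds that quench the bead-bound fluorescent RNA probe, cutting fluorescence to under half of the solvent control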;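 note: counterscreen run without GRK2 so only probe quenching by compound is measured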
GRK2 confirm 2 – GRK2 aptamer-displacing inhibitors, hit retest, confirmation, biochemical, cherry pick 2, bead flow cytometry; shares compounds with GRK2 inh; bead-bound GRK2, FAM-aptamer displacement; inhibition of aptamer binding, % at 10 µM; 360 tested, under 10 active; AID 504782, 2011;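 active = inhibition of aptamer binding above 40%, about triple the noise seen with nonglowing compounds, on plates passing quality control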;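 note: negative values mostly come from compounds that fluoresce themselves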
FAM quench SP – counter-screen for GRK2 binding hits: quenchers of fluorescent RNA aptamer | shares compounds with GRK2 inh | carboxyfluorescein RNA aptamer beads, flow cytometry quenching; hits give low values | fluorescence response vs DMSO, % at 10 µM | 360 tested, under 10 active;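 active = response vs DMSO under 50%, meaning signal dropped by over half, treated as fluorescence quencher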;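 note: labelled aptamer on streptavidin beads without GRK2 as a quench counter-screen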
Large screens that a line does not name were inactive (follow-up assays come after a bar, where shown). The list is not random: actives were taken first. Their share in the collection is about 1.8%.

COc1ccc(CNS(=O)(=O)CCNCCc2ccccc2)cc1	none (no result: HDAC3 inhib, GRK2 inh)
CCCCc1nnc(NC(=O)CCS(=O)(=O)c2ccc(C)cc2)s1	none | GRK2 CP1 inactive | Aptamer quench SP inactive
CC1CN(C(=O)c2cccc(S(=O)(=O)N3CCN(c4ccc(F)cc4)CC3)c2)CC(C)O1 (stereo unspecified)	none
COc1ccccc1N1CCN(CC(=O)Nc2ccc(S(=O)(=O)N3CCCCCC3)cc2)CC1	none
COC(=O)c1c(C)nc(C)c(C(=O)OC)c1-c1ccc(OC)c(OC)c1	GRK2 inh 54 | GRK2 CP1 inactive | Aptamer quench SP inactive
CCCCCn1c2nc3ccccc3nc2c2c(=O)n(CC(C)C)cnc21	none
CC[C@@H](C)[C@@H]1CN([C@@H](C)CN2CCC[C@H]2CN2C(N)=NC[C@H]2CC(C)C)C(=N)N1CCc1ccc(Cl)c(Cl)c1	GRK2 inh 84.0 | GRK2 confirm 2 inactive | FAM quench SP inactive
O=C(COC(=O)c1cc(Br)ccc1O)Nc1ccc2c(c1)OCO2	none
CCc1nnc(NC(=O)CCS(=O)(=O)c2ccc(C)cc2)s1	none | GRK2 CP1 inactive | Aptamer quench SP inactive
COc1ccccc1N(CC(=O)NCc1ccco1)S(=O)(=O)c1ccc(C)cc1	GRK2 inh 46 | GRK2 CP1 inactive | Aptamer quench SP inactive
COc1cc(NC(=O)COC(=O)CCc2nc3ccccc3c(=O)[nH]2)cc(OC)c1	none
COCCN(C(=O)COC(=O)/C=C/c1ccc(OC)c(OC)c1)c1c(N)n(Cc2ccccc2)c(=O)[nH]c1=O	none
COC(=O)C(NC(=O)c1ccco1)(Nc1nc(C2CC2)cs1)C(F)(F)F (stereo unspecified)	GRK2 inh 90.0 | GRK2 CP1 inactive | Aptamer quench SP inactive
COCCNC(=O)c1ccc(CS(=O)(=O)c2ccccc2C)o1	none
CC1CN(C(=O)c2cccc(COc3ccccc3Cl)c2)CC(C)O1 (stereo unspecified)	GRK2 inh 98 | GRK2 CP1 inactive | Aptamer quench SP inactive
CC(=O)NC(c1ccc(F)c(F)c1)c1nc(-c2cnn(C)c2)cs1 (stereo unspecified)	none (no result: HDAC3 inhib, GRK2 inh)
Cc1noc(C)c1COc1cccc(C(=O)Nc2ccccc2)c1	none (no result: HDAC3 inhib)
CN1CCN(c2ccc([N+](=O)[O-])cc2C(=O)c2ccccc2)CC1	none
CCCNC(=O)C(Cc1cccc(C#N)c1)NC(=O)c1ccc(C#N)cc1 (stereo unspecified)	GRK2 inh 82.0 | GRK2 CP1 inactive | Aptamer quench SP inactive
CC(=O)c1cccc(Nc2ccc(-c3ccccc3F)nn2)c1	none | GRK2 CP1 inactive | Aptamer quench SP inactive
COc1ccc(C2C3C=CCC(c4cccc(-c5ccc(C)cc5)c4)C3C(=O)N2Cc2ccccc2)cc1Cl (stereo unspecified)	none | GRK2 CP1 inactive | Aptamer quench SP inactive
COc1ccc(CCNC(=O)CSc2ccc3nnc(CCNC(=O)c4ccc(C)cc4)n3n2)cc1OC	GRK2 inh 61 | GRK2 confirm 2 inactive | FAM quench SP inactive
CCCOc1ccc(C(=O)N(Cc2cccs2)C2CCS(=O)(=O)C2)cc1 (stereo unspecified)	none
CCNc1nc(NCC)n2c(SCC(=O)Nc3cc(OC)ccc3OC)nnc2n1	none (no result: HDAC3 inhib) | GRK2 confirm 2 inactive | FAM quench SP inactive
COc1ccc(-c2cc(C(=O)N(C)Cc3nc4ccccc4c(=O)[nH]3)c3ccccc3n2)cc1OC	H9c2 protect 66 (not shown: Neddyl block) | GRK2 CP1 inactive | Aptamer quench SP inactive
CCc1nnc(NC(=O)c2cccc(S(=O)(=O)N3CCCCC3)c2)s1	GRK2 inh 95 | GRK2 confirm 2 inactive | FAM quench SP inactive
COc1ccccc1N1CCN(C(=O)c2cccc(S(=O)(=O)N3c4ccccc4CC3C)c2)CC1 (stereo unspecified)	none (no result: HDAC3 inhib, GRK2 inh) | GRK2 CP1 inactive | Aptamer quench SP inactive
